Experimental data: PubChem BioAssay (NCI)
About 79,000 compounds went through this panel and 15% of them were active in at least one assay; those are over-represented in the sample as a whole. Active and inactive are the calls of the source. No stated cut-off is given here; in the data, active means growth inhibition above about 70%; inactive means the rest.

What was measured:
[1] = NCI Yeast Anticancer Drug Screen. Data for the rad50 strain (AID 155);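 further: 0% = growth of vehicle-only cultures of the same strain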; settings: S. cerevisiae rad50 strain growth inhibition, stronger effect = higher value; at 50.0 µM unless noted
Method in brief: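 Growth of the mutant yeast was measured after compound exposure and referenced to vehicle-treated cultures.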

[2] = NCI Yeast Anticancer Drug Screen. Data for the mec2-1 strain (AID 157); settings: S. cerevisiae mec2-1 strain, stronger effect = higher value; at 50.0 µM unless noted
Method in brief: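 Mutant yeast (mec2-1) grown with compound; growth inhibition relative to vehicle control reported.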

[3] = NCI Yeast Anticancer Drug Screen. Data for the sgs1 mgt1 strain (AID 161);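 further: 0% = growth of cultures given vehicle only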; settings: S. cerevisiae sgs1 mgt1 strain, stronger effect = higher value; at 50.0 µM unless noted
Method in brief: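 Compounds are added to genetically altered yeast, and growth is compared with cultures given vehicle alone to give percent inhibition.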

[4] = NCI Yeast Anticancer Drug Screen. Data for the cln2 rad14 strain (AID 165);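 further: 0% = growth equal to vehicle treated cultures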; settings: S. cerevisiae cln2 rad14 strain, stronger effect = higher value; at 50.0 µM unless noted
Method in brief: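 Readout is yeast growth inhibition versus vehicle-treated controls, using a strain with cln2 and rad14 alterations exposed to compound.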

[5] = NCI Yeast Anticancer Drug Screen. Data for the bub3 strain (AID 167); settings: S. cerevisiae bub3 mutant strain, stronger effect = higher value; at 50.0 µM unless noted
Method in brief: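 Whole-cell yeast assay. The mutant strain was incubated with compounds, and growth inhibition was determined by comparison with vehicle-treated cells.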

[6] = NCI Yeast Anticancer Drug Screen. Data for the mlh1 rad18 strain (AID 175); settings: S. cerevisiae mlh1 rad18 strain growth inhibition, stronger effect = higher value; at 50.0 µM unless noted
Method in brief: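 Genetically defined yeast (DNA repair-deficient) exposed to compounds; growth inhibition determined relative to vehicle.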

Measured: growth inhibition

O=C1CN2CCC1C/C2=C\c1ccnc2c(Cl)cc(Cl)cc12 (stereo not given)
inactive: [1] 7.75% | [2] -7.55% | [3] -0.9% | [4] -3.4% | [5] -12% | [6] 19.2%

O=[N+]([O-])c1cccc(C2=NN(c3ccccc3)C3c4cc(Br)ccc4OCC23)c1 (stereo not given)
inactive: [1] -10.8% | [2] -18.4% | [3] -17.6% | [4] 2.45% | [5] 10.2% | [6] -31.7%

Cc1ccc(SCC(O)=C2C(=O)CCCC2=O)cc1
inactive: [1] -11.4% | [2] -12.3% | [3] 15.1% | [4] -0.45% | [5] -2.25% | [6] -7.45%

CC1(CI)COC(c2ccccc2)(C2CCCCC2)OC1 (stereo not given)
inactive: [1] 2.95% | [2] -5.15% | [3] 5.2% | [4] 35.3% | [5] -16.2% | [6] 15.9%

N/N=C1/CCN2CCCc3cccc1c32
inactive: [1] 11.2% | [2] 2.75% | [3] 1.25% | [4] -27.4% | [5] -19.4% | [6] 10.1%

O=C(c1ccccc1)C(F)S(=O)(=O)O (stereo not given)
inactive: [1] -5.7% | [2] -7.75% | [3] -9.05% | [4] -25.8% | [5] 6.2% | [6] 16.9%

OCC1OC(OC2C(CO)OC(O)C(O)C2O)C(O)C(O)C1O (stereo not given)
inactive: [1] 19.1% | [2] 14.9% | [3] 13.9% | [4] 13.3% | [5] 20.1% | [6] 13.7%

CCOC(=O)c1c(-c2ccccc2)csc1NS(=O)(=O)c1ccc(C)cc1
active: [1] 81.8% | [2] 78.2% | [3] 87% | [4] 82.3% | [5] 81.8% | [6] 90.6%

Cc1ccccc1C(=O)c1cccc2cccc(C(=O)c3ccccc3C)c12
inactive: [1] 13% | [2] 0.75% | [3] -10.8% | [4] 7.8% | [5] 10.8% | [6] 1.15%

CCOC(=O)/C(C#N)=C/c1ccccc1Cl
inactive: [1] 12.1% | [2] -6.3% | [3] -30.6% | [4] 16.1% | [5] -20.1% | [6] 6.35%

O=COCCCOCCCOc1ccccc1
inactive: [1] 14.3% | [2] -11.8% | [3] -9.35% | [4] -37.4% | [5] -5.6% | [6] 28.4%

O=c1[nH]c(=O)c2[nH]c(Br)nc2[nH]1
inactive: [1] 2.35% | [2] -4.3% | [3] -12.7% | [4] 0.2% | [5] -8.45% | [6] 3.85%

CC1(CCC(=O)O)C(=O)C(=O)CC2C1CCC1(C)C(O)CCC21 (stereo not given)
inactive: [1] -9.5% | [2] -0.6% | [3] -7.25% | [4] 0.15% | [5] -4.1% | [6] -17.4%

CN1CCC/C1=N\C(=Nc1ccccc1)N1CCCC1
inactive: [1] 7.95% | [2] -1.8% | [3] -6.05% | [4] 12.5% | [5] -4.35% | [6] -9.15%

O=C(O)c1nc(-c2ccccc2)ncc1-c1nnnn1-c1ccccc1
inactive: [1] -37.7% | [2] 3.75% | [3] -21.9% | [4] 4.7% | [5] -18.7% | [6] -7.1%

CN(C)c1ccc(S(=O)(=O)OC2C(C3COC(C)(C)O3)OC3OC(C)(C)OC32)cc1 (stereo not given)
inactive: [1] -8.5% | [2] 0.75% | [3] -8.7% | [4] -16.2% | [5] 3.25% | [6] 4.7%

COc1cc2c(c(OC)c1OC)-c1ccc(SC)c(=O)cc1[C@@H](NC(=O)CCl)CC2
inactive: [1] -2.1% | [2] 19.6% | [3] 0.5% | [4] 6.85% | [5] 16.6% | [6] 15.6%

N#CC(C(=O)C(=O)Nc1nccs1)c1ccccc1 (stereo not given)
inactive: [1] 5.85% | [2] -0.85% | [3] 4.75% | [4] 41.9% | [5] 17.2% | [6] 16%

O=C(Nc1cc(Cl)c(Cl)cc1Cl)C(=O)C(C(=O)c1ccc(Cl)c(Cl)c1)C1OC(=O)c2ccccc21 (stereo not given)
inactive: [1] 19.4% | [2] 8.55% | [3] 0.55% | [4] 27% | [5] 4.05% | [6] 22.6%

O=C(CCc1ccccc1)On1nnc2ccccc2c1=O
inactive: [1] -19.1% | [2] -14.2% | [3] -29.8% | [4] 9.9% | [5] -14.6% | [6] -29.1%

Cc1c(C)c(C)c(CCc2c(C)c(C)c(C)c(C)c2C)c(C)c1C
inactive: [1] -16.8% | [2] -1.25% | [3] -0.9% | [4] -16.5% | [5] -4.15% | [6] -12.3%

COc1cc(Br)c(CC(NC=O)c2ccc(OC)c(OC)c2OC)cc1OC (stereo not given)
inactive: [1] 0.4% | [2] -0.1% | [3] -6.95% | [4] -7.8% | [5] -1.5% | [6] 23.9%

ClCCCSSCCCCl
inactive: [1] 24.1% | [2] 21.2% | [3] 20.4% | [4] -7.95% | [5] 14.4% | [6] 3.85%

Cc1[nH]nc2c1C(=O)C=C(N(CCO)c1ccccc1)C2=O
inactive: [1] -24.6% | [2] 5.35% | [3] 2.25% | [4] 11.2% | [5] -11.9% | [6] -6.55%

COS(=O)(=O)CC(O)(c1ccccc1)c1ccccc1
inactive: [1] 12.7% | [2] -2.3% | [3] 48.8% | [4] -14.6% | [5] -5.8% | [6] 6.05%

C=CC(=O)Nc1ccccc1
inactive: [1] 16.4% | [2] -8.05% | [3] 8.25% | [4] -8.35% | [5] -10% | [6] 5.55%

CCOC(=O)[C@H]1Nc2c(cccc2[N+](=O)[O-])C2c3ccccc3CC21 (stereo not given in full)
inactive: [1] 48.5% | [2] 1.55% | [3] 8.6% | [4] 25.3% | [5] 9.5% | [6] 13.6%

Cc1cc(N(CCC#N)CCC#N)ccc1N=Nc1ccc(S(N)(=O)=O)cc1
inactive: [1] -39.6% | [2] -9.45% | [3] -12.4% | [4] 3.65% | [5] 0.55% | [6] 0.8%

C/C(=N\NC(N)=O)C1(O)CCCCC1
inactive: [1] -15.3% | [2] -26.7% | [3] -17.3% | [4] 4.45% | [5] -19.1% | [6] -11%

Cc1cc(N(CCC#N)CCC#N)ccc1/C=N/NC(=O)c1ccccc1
inactive: [1] 6.1% | [2] -2.35% | [3] -10.1% | [4] 6.3% | [5] 5.95% | [6] -47.5%

CCc1ccc(NC(=O)c2ccccc2)cc1CC
inactive: [1] -11.3% | [2] -11% | [3] -2.5% | [4] -97.3% | [5] -4.05% | [6] -19.1%

O=c1[nH]c(=O)n(C2OC(CO)C(O)C2Br)cc1Br (stereo not given)
inactive: [1] -2.25% | [2] -3.3% | [3] -6.8% | [4] -7.6% | [5] 0.65% | [6] 23.9%

O=C(O)c1ccc(NCn2c(=S)sc3ccccc32)cc1
inactive: [1] 6.45% | [2] 3% | [3] 52% | [4] 26.9% | [5] 11.8% | [6] 11.1%

COc1cc2cnc(-c3ccccc3)c(O)c2cc1OC
inactive: [1] 12.3% | [2] -5.25% | [3] 12% | [4] 1.3% | [5] 40.1% | [6] -6.55%

COc1ccccc1C(=O)NCC1CCCN2CCCCC12 (stereo not given)
inactive: [1] 6.5% | [2] -6.95% | [3] 14.9% | [4] -6.5% | [5] 0.7% | [6] -45.4%

CC(C)c1ccccc1NC(=O)CCC(=O)NN
inactive: [1] -11.1% | [2] -7.95% | [3] -7.95% | [4] 6.1% | [5] -17.8% | [6] -11.7%

CCc1c(CC)c(CC)c(CC)c(CC)c1CC
inactive: [1] -42.3% | [2] -14.7% | [3] -36.4% | [4] -39% | [5] 1.05% | [6] -31.8%

CC(C)C(=O)Nc1ccc(S(=O)(=O)Nc2ccc(N)cc2O)cc1
inactive: [1] -6.8% | [2] 6.6% | [3] 25.1% | [4] 1.25% | [5] 20.1% | [6] -0.75%

Cc1nc2c(cnn2C)c(=O)n1C(C)C
inactive: [1] 3.3% | [2] -0.3% | [3] 3.8% | [4] -6.5% | [5] -11.3% | [6] 3.4%

O=C(O)c1ccccc1-c1ccccc1
inactive: [1] -19.2% | [2] -36.1% | [3] -12.4% | [4] 4.3% | [5] -15.3% | [6] -1.9%
